Data reported in PubChem BioAssay AID1619 (SRMLSC, 2009).
About 830 (0.38%) of roughly 220,000 compounds were called active.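 The calls were made as follows: active = compound inhibiting the enzyme by more than half at any dose during confirmatory dose-response retesting; inconclusive = strong single-dose inhibitors picked by rank but not retested; inactive = the rest.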 These entries were drawn from the full list. Results with a measured potency or affinity are listed apart.

The compounds below were run against Leucine aminopeptidase (Plasmodium falciparum (isolate 3D7)) (UniProt Q8IL11) (assay: P. falciparum M17LAP inhibitors, primary screen, biochemical, fluorogenic H-Leu-NHMec substrate, 1536-well (AID 1619;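 also: plate controls were full reaction with DMSO carrier for no effect and no enzyme background for full effect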)). Details: recombinant M17LAP, H-Leu-NHMec fluorogenic kinetic assay; at 30 µM; stronger effect = higher value.
Leucine aminopeptidase (Plasmodium falciparum (isolate 3D7)), sequence (Q8IL11 whole entry, looked up): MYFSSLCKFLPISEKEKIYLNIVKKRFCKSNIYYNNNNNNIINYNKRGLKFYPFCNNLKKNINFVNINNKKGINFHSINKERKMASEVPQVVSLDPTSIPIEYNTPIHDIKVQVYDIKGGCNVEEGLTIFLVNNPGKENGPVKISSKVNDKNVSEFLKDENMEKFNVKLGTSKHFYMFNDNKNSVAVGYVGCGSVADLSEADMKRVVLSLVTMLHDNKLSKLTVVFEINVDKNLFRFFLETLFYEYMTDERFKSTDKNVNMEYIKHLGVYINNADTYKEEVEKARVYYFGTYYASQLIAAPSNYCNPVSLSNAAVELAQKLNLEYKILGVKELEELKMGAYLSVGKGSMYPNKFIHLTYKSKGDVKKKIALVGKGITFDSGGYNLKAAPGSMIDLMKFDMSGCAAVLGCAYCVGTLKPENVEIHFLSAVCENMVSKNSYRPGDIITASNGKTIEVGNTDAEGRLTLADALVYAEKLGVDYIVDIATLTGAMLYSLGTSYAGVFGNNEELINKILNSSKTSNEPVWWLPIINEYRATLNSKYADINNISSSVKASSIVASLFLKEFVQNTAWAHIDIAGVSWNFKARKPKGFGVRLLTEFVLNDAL

inhibition, inactive:
Fc1cccc(CSc2ccc3nnc(-c4cccnc4)n3n2)c1 21.3%, O=C(NC(=S)Nc1ccccc1O)c1ccc(-c2ccc(Cl)cc2)o1 1.04%, COc1ccccc1NC(=S)NC(=O)c1ccc(-c2ccc(Cl)cc2)o1 4.34%, Cc1ccc(OCC(=O)Nc2ccc(N(C)C)cc2)cc1 -2.19%, Cc1cccc(-c2n[nH]c(=S)n2-c2ccccc2)c1[N+](=O)[O-] 0.12%, COc1ccc(-n2c(C(C)n3nc(C)c([N+](=O)[O-])c3C)n[nH]c2=S)cc1 (configuration not stated) 31.2%, Cc1ccc(NC(=S)NC(C)(C)C)c([N+](=O)[O-])c1 -4.98%, O=C(O)C1CCCCC1C(=O)NCCc1ccccc1 (configuration not stated) 32.3%, O=C(O)[C@H]1CCCC[C@H]1C(=O)NCCc1ccccc1 36.3%, COc1ccc(CNC(=O)C2CCNCC2)cc1 -2.52%, CC1=C(C)CC(C(=O)NCc2ccc3c(c2)OCO3)C(C(=O)O)C1 (configuration not stated) 45.8%, CCC(c1nnnn1Cc1cccs1)N1CCN(C(=O)c2ccco2)CC1 (configuration not stated) 16.8%, COc1ccc(CC(=O)O/N=C(\N)c2ccncc2)cc1 -0.41%, COc1ccc(-n2nc(C(=O)N3CCN(Cc4ccc5c(c4)OCO5)CC3)c3ccccc3c2=O)cc1 6.93%, Cc1nc(Nc2ccc(S(=O)(=O)N3CCCCC3C)cc2)c2nnn(Cc3ccccc3)c2n1 (configuration not stated) 9.37%, COc1ccc(NC(=O)c2ccc(NCCN3C(=O)CCC3=O)c([N+](=O)[O-])c2)cc1 4.32%, COC(=O)c1ccccc1NC(=O)CSc1nc(O)c(-c2ccccc2)c(=O)[nH]1 5.3%, O=C(O)C(Cc1ccccc1)N1Cc2ccccc2C1=O (configuration not stated) -1.49%, CSCC[C@@H](C(=O)O)N1Cc2ccccc2C1=O 5.39%, CCN(Cc1ccccc1)C(=O)Cn1c(=O)n(CC(=O)NCc2ccco2)c(=O)c2sccc21 -1.64%, CCN(C(=O)CSc1nnc2ccccn12)c1c(N)n(Cc2ccccc2)c(=O)[nH]c1=O 12.8%, N#C/C(=C\c1ccc(Cl)cc1)c1nc2ccccc2o1 8.5%, COc1ccc(/C=C(\CC(=O)O)c2nc3ccccc3o2)cc1 48.7%, COc1ccc(/C=C/C(=O)NCCC(=O)N2CCCN(C)CC2)cc1 0.13%, Fc1ccccc1Nc1nc(-c2ccncc2)nc2ccccc12 0.48%, Cc1cc(C(=O)NC(Cc2ccccc2)C(=O)O)c(C)o1 (configuration not stated) -7.27%, CSCCC(NC(=O)c1cc(C(C)(C)C)oc1C)C(=O)O (configuration not stated) 20.9%
